Reference: PubChem BioAssay (NCI)
The panel holds about 79,000 compounds, 15% with a hit somewhere; the sample as a whole holds those more often. Calls of active or inactive are those of the source. No stated cut-off is given here; in the data, active means growth inhibition above about 70%; inactive means the rest.

Experiments:
[1] = NCI Yeast Anticancer Drug Screen. Data for the rad50 strain (AID 155);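 further: 0% = growth of vehicle-only cultures of the same strain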; conditions: S. cerevisiae rad50 strain growth inhibition, stronger effect = higher value
Summary of the method: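 Yeast carrying a defined DNA repair defect were exposed to test compounds, and growth was compared with vehicle-treated controls to give percent inhibition.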

[2] = NCI Yeast Anticancer Drug Screen. Data for the mec2-1 strain (AID 157); conditions: S. cerevisiae mec2-1 strain, stronger effect = higher value
Summary of the method: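 Vehicle-treated cultures served as reference for growth inhibition of compound-exposed mec2-1 yeast.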

[3] = NCI Yeast Anticancer Drug Screen. Data for the sgs1 mgt1 strain (AID 161);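 further: 0% = growth of cultures given vehicle only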; conditions: S. cerevisiae sgs1 mgt1 strain, stronger effect = higher value
Summary of the method: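 Inhibition of yeast growth, normalised to vehicle-treated controls, is reported for a strain bearing genetic alterations in DNA damage repair.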

[4] = NCI Yeast Anticancer Drug Screen. Data for the cln2 rad14 strain (AID 165);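 further: 0% = growth equal to vehicle treated cultures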; conditions: S. cerevisiae cln2 rad14 strain, stronger effect = higher value
Summary of the method: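 Each compound was tested on cln2 rad14 yeast. Inhibition of growth was calculated against vehicle-exposed controls.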

[5] = NCI Yeast Anticancer Drug Screen. Data for the mlh1 rad18 strain (AID 175); conditions: S. cerevisiae mlh1 rad18 strain growth inhibition, stronger effect = higher value
Summary of the method: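 Vehicle-treated cultures served as the reference for growth inhibition in a yeast strain carrying DNA damage repair alterations exposed to each compound.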

[6] = NCI Yeast Anticancer Drug Screen. Data for the bub3 strain (AID 167); conditions: S. cerevisiae bub3 mutant strain, stronger effect = higher value
Summary of the method: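 Compounds were applied to a genetically altered yeast strain carrying a cell-cycle control defect. Growth inhibition was scored against vehicle-treated controls.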

[7] = at 5.0 µM (retest, dose inferred, filed as 0.5)
[8] = at 50.0 µM (retest, dose inferred, filed as 5.0)

Measured: growth inhibition

O=C1CCC(C(c2ccccc2)(c2ccccc2)c2ccccc2)CC1=O (stereo unspecified)
inactive: [1]; [7] 0% | [1]; at 50.0 µM -11.1% | [2]; [7] -1% | [2]; at 50.0 µM 16.9% | [3]; [7] 0% | [3]; at 50.0 µM -5.2% | [4]; [7] -14% | [4]; at 50.0 µM 22.5% | [5]; [7] -1% | [5]; at 50.0 µM -10.2%
active: [1]; [8] 99% | [2]; [8] 98% | [3]; [8] 99% | [4]; [8] 99% | [5]; [8] 99%

COc1ccccc1NC(=S)N/N=C(/C)c1ccccn1
inactive: [1]; [7] 22% | [1]; at 50.0 µM -30.1% | [2]; [7] 22% | [2]; [8] 66% | [2]; at 50.0 µM -8.7% | [3]; [7] 34% | [3]; [8] 61% | [3]; at 50.0 µM 18.4% | [4]; [7] 32% | [4]; [8] 56% | [4]; at 50.0 µM -3.95% | [6]; [7] 54% | [6]; at 50.0 µM 13.5% | [5]; [7] 13% | [5]; [8] 64% | [5]; at 50.0 µM -2.3%
active: [1]; [8] 78% | [6]; [8] 77%

CCOC(=O)C(NC(C)=O)[CH](c1ccccc1)[Sn]([Cl])([c]1ccccc1)[c]1ccccc1 (stereo unspecified)
inactive: [1]; [7] -7% | [1]; [8] -13% | [1]; at 50.0 µM 59.4% | [2]; [7] -1% | [2]; [8] -12% | [2]; at 50.0 µM 65.7% | [3]; [7] -8% | [3]; [8] -5% | [3]; at 50.0 µM 64.7% | [6]; [7] -14% | [6]; [8] 12% | [6]; at 50.0 µM 37.4% | [5]; [7] 1% | [5]; [8] 1% | [5]; at 50.0 µM 60.5%

C=C1C(=O)O[C@@H]2C[C@]3(C)CC[C@]4(C)[C@H](CC[C@@H]5[C@@]6(C)CCC(=O)C(C)(C)[C@@H]6CC[C@]54C)[C@H]3[C@H]12
inactive: [1]; [7] 3% | [1]; [8] 4% | [1]; at 50.0 µM -14.1% | [2]; [7] 18% | [2]; [8] 24% | [2]; at 50.0 µM -16.9% | [3]; [7] 5% | [3]; [8] 11% | [3]; at 50.0 µM -9.1% | [4]; [7] -3% | [4]; [8] -1% | [4]; at 50.0 µM 6.1% | [5]; [7] -2% | [5]; [8] 4% | [5]; at 50.0 µM -18.9%

COc1ccc(C2C3CCCC(C3=O)C(c3ccc(OC)cc3)N2N=O)cc1 (stereo unspecified)
active: [1]; at 50.0 µM 84% | [2]; at 50.0 µM 86.9% | [3]; [8] 77% | [6]; [8] 72% | [6]; at 50.0 µM 85.2% | [5]; [8] 77% | [5]; at 50.0 µM 96.5%
inactive: [1]; [7] 0% | [1]; [8] 68% | [2]; [7] 11% | [2]; [8] 64% | [3]; [7] -4% | [3]; at 50.0 µM 59.5% | [6]; [7] -2% | [5]; [7] -3%

O=[N+]([O-])c1cc(Br)cc2c1nc(NCCCO)c1ccccc12
active: [1]; [8] 93% | [1]; at 50.0 µM 95.7% | [2]; [8] 92% | [2]; at 50.0 µM 96.4% | [3]; [8] 96% | [3]; at 50.0 µM 98.5% | [4]; [8] 89% | [4]; at 50.0 µM 94.3% | [5]; [8] 97% | [5]; at 50.0 µM 98.8%
inactive: [1]; [7] 42% | [2]; [7] 11% | [3]; [7] 43% | [4]; [7] 33% | [5]; [7] 59%

CN(C)c1ccc(/C=C/c2ccnc3ccccc23)c(O)c1
inactive: [1]; [7] 0% | [1]; [8] -6% | [1]; at 50.0 µM 57% | [2]; [7] -4% | [2]; [8] -4% | [2]; at 50.0 µM 28.6% | [3]; [7] 0% | [3]; [8] -6% | [3]; at 50.0 µM 58.9% | [6]; [7] -4% | [6]; [8] -6% | [6]; at 50.0 µM 40.9% | [5]; [7] -8% | [5]; [8] -2% | [5]; at 50.0 µM 68.8%

NC(=S)N/N=C\C12CC3CC(CC(C3)C1)C2
active: [1]; [8] 98% | [1]; at 50.0 µM 97.4% | [2]; [7] 73% | [2]; [8] 97% | [2]; at 50.0 µM 93.7% | [3]; [7] 70% | [3]; [8] 98% | [3]; at 50.0 µM 92.8% | [4]; [8] 97% | [4]; at 50.0 µM 71.5% | [5]; [7] 77% | [5]; [8] 99% | [5]; at 50.0 µM 96.5%
inactive: [1]; [7] 57% | [4]; [7] 25%

CSC(=S)N/N=C/c1cccc(C)n1
inactive: [1]; [7] 13% | [2]; [7] 5% | [2]; [8] 60% | [3]; [7] 3% | [3]; [8] 69% | [3]; at 50.0 µM 66.2% | [4]; [7] -8% | [4]; [8] 26% | [4]; at 50.0 µM 67.7% | [6]; [7] 1% | [5]; [7] 30%
active: [1]; [8] 71% | [1]; at 50.0 µM 95.1% | [2]; at 50.0 µM 82.1% | [6]; [8] 72% | [6]; at 50.0 µM 86.8% | [5]; [8] 80% | [5]; at 50.0 µM 82.6%

CN(C)C(=S)S(=O)(=O)CCCCS(=O)(=O)C(=S)N(C)C
inactive: [1]; [7] -1% | [1]; [8] 3% | [2]; [7] 3% | [2]; [8] 8% | [2]; at 50.0 µM 32.1% | [3]; [7] 2% | [3]; [8] 11% | [4]; [7] -6% | [4]; [8] -1% | [4]; at 50.0 µM 9% | [5]; [7] -3% | [5]; [8] 7%
active: [1]; at 50.0 µM 86.3% | [3]; at 50.0 µM 92.3% | [5]; at 50.0 µM 81.8%

O=c1oc(-c2ccc(Cl)cc2[N+](=O)[O-])nc2ccccc12
active: [1]; at 50.0 µM 77.2% | [3]; at 50.0 µM 70.3%
inactive: [1]; [7] 16% | [1]; [8] 10% | [2]; [7] 17% | [2]; [8] -1% | [2]; at 50.0 µM 63.6% | [3]; [7] 5% | [3]; [8] 6% | [4]; [7] 31% | [4]; [8] 5% | [4]; at 50.0 µM 39.2% | [5]; [7] -23% | [5]; [8] -13% | [5]; at 50.0 µM 68.5%
